Results as given in PubChem BioAssay AID1851 (National Center for Advancing Translational Sciences (NCATS), 2009).
Several values for one entry are separate records, joined by “and”; a condition that tells them apart may be missing. Identical values can stand only once. Screen size: about 16,000 compounds; about 5,800 (36%) were called active. Not shown: some 23% with an inconclusive outcome. Calls follow the shape of the dose curve; as a rule, active = well fitted curve in the direction sought with a large enough effect; inconclusive = small, poorly fitted or top-dose-only effect, or effect the other way; inactive = no such curve, though single readings can be large or run the other way. The list shows a part of the results.

These compounds were tested against Cytochrome P450 2C19 (Homo sapiens) (UniProt P33261) (assay: Cytochrome panel assay with activity outcomes). Conditions: recombinant CYP, pro-luciferin dealkylation, luminescence, p450-cyp2c19; series mostly up to 57.1 µM.
% is scaled to controls: 0 for no effect and ±100 for the full control effect.

Cytochrome P450 2C19 (Homo sapiens), sequence (P33261 whole entry, looked up): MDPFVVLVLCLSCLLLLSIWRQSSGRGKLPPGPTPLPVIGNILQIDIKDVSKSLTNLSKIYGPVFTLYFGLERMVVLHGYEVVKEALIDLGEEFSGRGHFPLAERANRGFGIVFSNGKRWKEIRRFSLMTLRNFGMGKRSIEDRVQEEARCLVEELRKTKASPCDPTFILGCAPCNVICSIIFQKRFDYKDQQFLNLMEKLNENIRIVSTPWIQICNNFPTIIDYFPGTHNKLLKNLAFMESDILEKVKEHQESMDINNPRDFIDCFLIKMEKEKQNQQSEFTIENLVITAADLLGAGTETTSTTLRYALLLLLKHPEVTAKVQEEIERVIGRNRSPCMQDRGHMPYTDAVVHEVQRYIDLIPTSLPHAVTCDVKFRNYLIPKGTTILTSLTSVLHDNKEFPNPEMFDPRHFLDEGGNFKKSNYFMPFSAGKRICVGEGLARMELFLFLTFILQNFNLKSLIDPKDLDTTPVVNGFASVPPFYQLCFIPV

| SMILES | AC50 | activity, negative = inhibition |
| --- | --- | --- |
| Cc1nc(Oc2ccc(Cl)cc2)c2oc3ccccc3c2n1 | 2 µM (active) | – |
| C[C@@H](COc1ccccc1)N(CCCl)Cc1ccccc1 | 2 µM (active) | – |
| COC(=O)c1ccc2ccn(CC(=O)NC3CCCCC3)c2c1 | 1.58 µM (active) | – |
| COC(=O)C1=C(NC(=O)c2cccc(OC)c2)CCS1 | 14.1 µM (active) | – |
| Cc1cc(F)ccc1S(=O)(=O)Nc1ccccc1C(=O)Nc1ccccc1N1CCOCC1 | 1.58 µM (active) | – |
| O=C1CSC(c2ccccn2)N1c1ccc(Cl)c(Cl)c1 (stereo not given) | 3.55 µM (active) | – |
| O=C1C(Cl)=C(Sc2nnc3c4ccccc4c4ccccc4c3n2)C(=O)c2ccccc21 | 1.58 µM (active) | – |
| COCCNc1nc(-c2ccccc2C)nc2ccccc12 | inactive | – |
| Nc1cccc(OCc2nc(N)nc(N)c2-c2ccc(Cl)cc2)c1 | – | -6.77% [at 11.4 µM] (inactive) |
| CCCn1c(/C=C/c2ccccc2)nc2ccccc21 | 7.94 µM (active) | – |
| Cc1cc(C)nc(NC(=O)c2cccc([N+](=O)[O-])c2C)n1 | inactive | – |
| CCC[C@@H]1O[C@@H]2C[C@@H]3[C@H]4CCC5=CC(=O)C=C[C@@]5(C)[C@H]4[C@H](O)C[C@@]3(C)[C@@]2(C(=O)CO)O1 | inactive | – |
| CS(=O)(=O)Nc1ccc([N+](=O)[O-])cc1Oc1ccccc1 | inactive | – |
| CC(C)NC(=O)N1CCC2(CC1)CCN(C(=O)c1cc(C(F)(F)F)cc(C(F)(F)F)c1)CC2 | inactive | – |
| COc1ccc(/C(C)=N/NC(=O)c2ccc(N(C)C)cc2)cc1 | inactive | – |
| CO[C@H]1COC(=O)[C@@H](Cc2ccccc2)NC(=O)[C@@H](C)COC(=O)CCC[C@@H]1C | – | -15.4% [at 11.4 µM] (inactive) |
| COc1cccc(Cn2c(=O)c(-c3cccc(C#N)c3)nc3cnc(Nc4ccccc4)nc32)c1 | inactive | – |
| S=C1N(c2ccccc2)C(c2ccc(Cl)cc2)N2CCCN12 (stereo not given) | 2.24 µM (active) | – |
| CSc1nsc(SC)c1NC(=O)Nc1ccccn1 | 7.94 µM (active) | – |
| CC1CC(OCC(O)CN2CCN(Cc3ccccc3)CC2)CC(C)(C)C1 (stereo not given) | inactive | – |
| O=C(NC(=S)Nc1ccc(C(=O)N2CCOCC2)cc1)c1ccc([N+](=O)[O-])cc1 | inactive | – |
| N#CCSc1nc2ccc(N3CCCCC3)cc2c(=O)n1Cc1ccccc1 | 7.94 µM (active) | – |
| Cn1c(SCC(=O)c2ccc3c(c2)Cc2ccccc2-3)nnc1-c1ccccc1 | 28.2 µM (active) | – |

| SMILES | AC50 | activity, negative = inhibition |
| --- | --- | --- |
| O=C(c1cc(C(F)(F)F)cc(C(F)(F)F)c1)N1CCC2(CC1)CCN(c1ccccn1)CC2 | inactive | – |
| COc1cc(CNC2CCCC2)cc(Cl)c1OCc1ccccc1Cl | 2.24 µM (active) | – |
| O=C(c1ccc2c(=O)n(Cc3ccco3)c(=S)[nH]c2c1)N1CCN(c2ccccc2)CC1 | 2.24 µM (active) | – |
| O=C1[C@H]2[C@H]3[C@H](O)[C@H](O)C/C(=N/OC[C@@H](O)COCc4ccco4)[C@@H]3CC[C@@H]2C(=O)N1C1CCCCC1 | – | 9.78% [at 11.4 µM] (inactive) |
| O=C(O)c1cccc(SSc2cccc(C(=O)O)c2)c1 | – | -33.7% [at 11.4 µM] (inactive) |
| NS(=O)(=O)c1ccc(NC(=O)Nc2cccc3ccccc23)cc1 | – | 2.76% [at 11.4 µM] (inactive) |
| O=C(O)/C(=C\c1ccccc1)c1ccccc1 | – | 11.9% [at 11.4 µM] (inactive) |
| CCOC(=O)O[C@]1(C(=O)COC(=O)CC)CC[C@@H]2[C@@H]3CCC4=CC(=O)C=C[C@@]4(C)[C@H]3[C@H](O)C[C@]21C | – | -33.4% [at 25.6 µM] (inactive) |
| C=CCn1c(SCC(=O)N2CC(=O)Nc3ccccc32)nc2scc(-c3ccccc3)c2c1=O | 7.94 µM (active) | – |
| Cc1ccc(C2Nc3ccccc3C(=O)N2Cc2ccco2)cc1 (stereo not given) | 2.82 µM (active) | – |
| COc1ccc2c(=O)cc(-c3ccncc3)oc2c1OC | 1.58 µM (active) | – |
| CC(=O)Nc1ccc(S(=O)(=O)NC(CC(=O)NCCC2=CCCCC2)C(C)C)cc1 (stereo not given) | 10 µM (active) | – |
| O=C(Nc1cccc(C(F)(F)F)c1)N(Cc1ccc(Cl)cc1)CC(O)C(F)(F)F (stereo not given) | 3.98 µM (active) | – |
| O=C(O)c1ccccc1OP(=O)(O)O | inactive | – |
| Cc1ccccc1S(=O)(=O)Oc1ccccc1C(=O)Oc1ccccc1 | 1.78 µM (active) | – |
| COc1ccccc1CN1CCCC2(CCNCC2)C1 | inactive | – |
| O=C(Nc1cccnc1Cl)C1c2ccccc2Oc2ccccc21 | 0.794 µM (active) | – |
| CCN(CC)CCOc1ccc(/C(=C(\Cl)c2ccccc2)c2ccccc2)cc1 | inactive | – |
| C[C@@H](C[N+](C)(C)C)OC(N)=O | inactive | – |
| O=C(c1cccc(F)c1)N1CCC2(CCCN(Cc3cc(C(F)(F)F)cc(C(F)(F)F)c3)C2)CC1 | inactive | – |
| COc1ccc(OC)c(NC(=O)c2cc3n(n2)C(C(F)(F)F)CC(c2ccc4c(c2)OCO4)N3)c1 (stereo not given) | inactive | – |
| CN(C)S(=O)(=O)Oc1ccccc1C(=O)Nc1cccc(C(F)(F)F)c1 | 2 µM (active) | – |
| CCOc1cc(/C=C2\C(=O)N(Cc3ccc(C)cc3)C(C)=C2C(=O)OC)ccc1O | 3.98 µM (active) | – |

| SMILES | AC50 | activity, negative = inhibition |
| --- | --- | --- |
| C=C1C(=O)O[C@@H]2[C@@H]1CC/C(C)=C\CC[C@@]1(C)O[C@H]21 | inactive | – |
| C[C@@H](C(=O)NCc1ccccn1)[C@@H]1C[C@@]1(C)[C@@H](NC(=O)OCc1ccccc1)c1ccccc1 | 2.51 µM (active) | – |
| CCOC(=O)c1ccc(OC(=O)CCCCCN=C(N)N)cc1 | inactive | – |
| COc1ccc(NC(=O)N2CC[C@@]3(CCCN(C(=O)c4c(C)noc4C)C3)C2)cc1 | inactive | – |
| COC(=O)c1ccccc1NC(=O)c1cc2nc(C3CC3)cc(C(F)(F)F)n2n1 | inactive | – |
| CN1C(=O)C(CC(N)=O)N(NC(=O)c2ccc(Cl)cc2)C1=S (stereo not given) | inactive | – |
| CN(C)CCSCCO | – | 28.5% [at 11.4 µM] (inactive) |
| O=C(c1coc(=O)c2ccccc12)N1CCN(Cc2ccccc2)CC1 | 2.24 µM (active) | – |
| COCCn1c(=O)c(-c2ccccc2)nc2cnc(Nc3ccccc3)nc21 | inactive | – |
| Cc1cccc(Cn2cnc3c(NS(C)(=O)=O)c(C)c(C)cc32)c1 | 3.98 µM (active) | – |
| CC(CCc1ccccc1)NS(=O)(=O)c1ccccc1 (stereo not given) | 2.51 µM (active) | – |
| N#Cc1ccccc1NC(=O)Nc1cccs1 | inactive | – |
| CCOc1cc(CNCCO)c(Cl)cc1OCC(=O)NCCc1ccccc1 | 4.47 µM (active) | – |
| C[C@@H](CSC(=N)N)C(N)=O | – | 27.2% [at 11.4 µM] (inactive) |
| C/C(N)=C(/C#N)C(=O)CSc1nnc(COc2cc(C)ccc2C)o1 | 3.55 µM (active) | – |
| CCCC(=O)Nc1cc(-c2cn3cccnc3n2)ccc1OC | inactive | – |
| CC1=C[N+](=O)c2ccccc2[N+]1=O | – | 5.82% [at 11.4 µM] (inactive) |
| Cc1ccc(C)c(Nc2nc3nonc3nc2N2CCOCC2)c1 | 25.1 µM (active) | – |
| Nc1ccc(S(=O)(=O)Nc2cnc3ccccc3n2)cc1 | inactive | – |
| Cc1ccc(Nc2ccc(-n3ccnc3)nn2)cc1C | 0.0501 µM (active) | – |
| CCCCCCCCCCCCCCC/C=C\[C@H](O)[C@@H](NC(=O)CCCCCCCCCCCCC)OC (tested in a mixture with another compound) | inactive | – |
| CC(C)NC(=O)c1ccccc1NC(=O)/C=C/c1ccc([N+](=O)[O-])cc1 | inactive | – |
| Cc1nc(S(=O)(=O)c2cccc(Cl)c2)nc2c1CCC2 | 15.8 µM (active) | – |

| SMILES | AC50 | activity, negative = inhibition |
| --- | --- | --- |
| C[C@@H](c1ccccc1)N1C(=O)[C@H]2[C@H]3[C@H](O)[C@H](O)C/C(=N/OCc4ccccc4)[C@@H]3CC[C@@H]2C1=O | – | -24.2% [at 11.4 µM] (inactive) |
| COCC(=O)N1CCC[C@@]2(CCN(Cc3nccs3)C2)C1 | inactive | – |
| Cc1sc(NC(=O)C(C)C)c(C(=O)Nc2ccccc2)c1C | 3.55 µM (active) | – |
| CC(C)Oc1cccc(C(=O)NC(=S)N2CCN(c3ccc(C(F)(F)F)cc3[N+](=O)[O-])CC2)c1 | 8.91 µM (active) | – |
| Cn1c(=O)oc2cc(S(=O)(=O)NCCC(=O)N3CC=C(c4ccccc4)CC3)ccc21 | 6.31 µM (active) | – |
| COc1ccc(CNc2nc3ccccc3n2Cc2ccccc2)cc1OC | 7.94 µM (active) | – |
| COc1ccccc1-c1ccc2ncnc(N3CCOCC3)c2c1 | 1.26 µM (active) | – |
| COc1ccc(C2CC(=O)c3cnc(Nc4cc(C)cc(C)c4)nc3C2)cc1 (stereo not given) | 11.2 µM (active) | – |
| CC(C)CC(C(=O)OCC(=O)Nc1ncc(Cl)cc1Cl)N1C(=O)c2ccccc2C1=O (stereo not given) | 2.24 µM (active) | – |
| C[C@@]1(C(=O)O)CCC[C@@H]1C(=O)O | – | 40% [at 11.4 µM] (inactive) |
| COC(=O)C/C=C\[C@@H](C)[C@@H](/C=N\O[C@@H](C)c1cn([C@H](CO)Cc2ccccc2)nn1)NS(=O)(=O)c1ccc(C)cc1 | – | 14.8% [at 11.4 µM] (inactive) and -27.5% [at 11.4 µM] (inactive) |
| C[n+]1cc2c3c(ccc2c2ccc4cc5c(cc4c21)OCO5)OCO3 | 6.31 µM (active) | – |
| CC(=O)OC1CCC(OC(C)=O)c2c1n([O-])c(C)c(C)[n+]2=O (stereo not given) | inactive | – |
| CC(C)NC(=O)/C(=N\O)c1ccccc1 | inactive | – |
| CCCCCCN(CCCCCC)C(=O)Cc1c(-c2ccc(F)cc2)[nH]c2ccccc12 | 3.98 µM (active) | – |
| N#Cc1ccc(CN2CCC3(CC2)CCN(C(=O)c2ccncc2)CC3)cc1 | inactive | – |
| CC(C)OC(=O)C1=C2SCC(=O)N2C(N)=C(C#N)C1 | 2.51 µM (active) | – |
| O=C(O)C[n+]1ccccc1 | – | -3.69% [at 11.4 µM] (inactive) |
| COc1ccccc1-c1cc(NCc2cccc(C)c2)ncn1 | 3.98 µM (active) | – |
| N#Cc1ccccc1Sc1ccccc1N | 2.82 µM (active) | – |
| O=S(=O)(c1ccccc1)N1CCN(c2cc(-c3ccccc3)nc3ncnn23)CC1 | 11.2 µM (active) | – |
